Experimental data: PubChem BioAssay (EPA / NIEHS)
Inconclusive results are not listed. Activity calls are given as the source filed them. How the source made its calls: active means hit-call score of the fitted dose curve at least 0.9, where 1 is the maximum; inconclusive means response in the unintended direction; inactive means score below 0.9.

Columns and labels:
[1] = biological target: Estrogen receptor (Homo sapiens) + Estrogen receptor beta (Homo sapiens) (UniProt P03372+Q92731); test: OT_ER_ERaERb_1440: Odyssey Thera (OT) 24-hour HEK293T Protein-Complementation Assay for Estrogen Receptor-alpha/-beta Homodimer (AID 2283356);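 further: heteromer of ER alpha and ER beta binding domains; hits raise reporter fluorescence and both agonists and antagonists give an increase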
Sequence of Estrogen receptor (Homo sapiens) + Estrogen receptor beta (Homo sapiens) (P03372 whole entry, looked up, the tested form may be a part): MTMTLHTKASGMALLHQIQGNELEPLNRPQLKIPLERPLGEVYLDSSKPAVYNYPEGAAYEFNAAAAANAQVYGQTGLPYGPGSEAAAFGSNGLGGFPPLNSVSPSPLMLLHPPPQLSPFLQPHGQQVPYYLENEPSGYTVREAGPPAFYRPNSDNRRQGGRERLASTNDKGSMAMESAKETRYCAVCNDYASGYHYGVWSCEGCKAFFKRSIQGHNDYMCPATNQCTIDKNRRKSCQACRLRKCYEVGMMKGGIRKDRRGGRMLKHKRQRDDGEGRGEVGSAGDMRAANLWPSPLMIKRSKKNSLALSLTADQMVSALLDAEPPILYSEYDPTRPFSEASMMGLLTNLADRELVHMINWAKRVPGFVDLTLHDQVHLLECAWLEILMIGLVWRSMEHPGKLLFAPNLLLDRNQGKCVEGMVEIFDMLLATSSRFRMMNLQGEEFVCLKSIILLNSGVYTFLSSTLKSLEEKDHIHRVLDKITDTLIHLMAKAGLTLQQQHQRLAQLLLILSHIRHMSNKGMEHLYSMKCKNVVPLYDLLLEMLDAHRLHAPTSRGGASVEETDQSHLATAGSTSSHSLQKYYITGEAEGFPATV
Sequence of Estrogen receptor (Homo sapiens) + Estrogen receptor beta (Homo sapiens) (Q92731 whole entry, looked up, the tested form may be a part): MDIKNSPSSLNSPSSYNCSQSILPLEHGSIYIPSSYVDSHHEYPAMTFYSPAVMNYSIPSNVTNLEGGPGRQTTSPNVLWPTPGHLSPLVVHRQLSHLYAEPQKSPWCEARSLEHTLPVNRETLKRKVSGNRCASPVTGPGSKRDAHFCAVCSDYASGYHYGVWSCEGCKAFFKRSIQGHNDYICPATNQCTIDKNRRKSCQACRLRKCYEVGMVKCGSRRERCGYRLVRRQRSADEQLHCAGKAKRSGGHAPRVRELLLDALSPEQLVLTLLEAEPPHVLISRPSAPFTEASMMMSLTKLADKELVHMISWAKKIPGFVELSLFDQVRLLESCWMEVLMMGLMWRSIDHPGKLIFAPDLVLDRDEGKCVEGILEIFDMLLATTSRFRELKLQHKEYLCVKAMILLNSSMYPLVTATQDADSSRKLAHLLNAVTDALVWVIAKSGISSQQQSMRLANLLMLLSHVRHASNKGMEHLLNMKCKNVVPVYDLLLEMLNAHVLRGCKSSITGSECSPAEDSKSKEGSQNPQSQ
Method in brief: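 Readout: mean fluorescence intensity in nucleus (agonists) or nucleus plus cytoplasm (antagonists), read by laser scanning cytometer after 24 h compound exposure of HEK293T cells carrying ERα/ERβ LBD fragment-complementation constructs; DMSO baseline.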

[2] = biological target: Estrogen receptor beta (Homo sapiens) (UniProt Q92731); test: OT_ER_ERbERb_0480: Odyssey Thera (OT) 8-hour HEK293T Protein-Complementation Assay for Estrogen Receptor-beta/-beta Homodimer (AID 2283357);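 further: active means signal gain over DMSO baseline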
Sequence of Estrogen receptor beta (Homo sapiens) (Q92731 whole entry, looked up, the tested form may be a part): as above
Method in brief: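 Readout: increase in mean fluorescence intensity (nucleus for agonists; nucleus plus cytoplasm for antagonists) relative to DMSO, from a reporter-fragment complementation of human ER-beta LBD homodimer in HEK293T cells dosed 8 hours.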

[3] = biological target: Nuclear receptor subfamily 1 group I member 2 (Homo sapiens) (UniProt O75469); test: NVS_NR_hPXR: NovaScreen (NVS) Nuclear Receptor Binding Assay for human Pregnane X Receptor (PXR) (AID 2283365);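 further: a drop in FRET signal versus DMSO baseline means the compound binds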
Sequence of Nuclear receptor subfamily 1 group I member 2 (Homo sapiens) (O75469 whole entry, looked up): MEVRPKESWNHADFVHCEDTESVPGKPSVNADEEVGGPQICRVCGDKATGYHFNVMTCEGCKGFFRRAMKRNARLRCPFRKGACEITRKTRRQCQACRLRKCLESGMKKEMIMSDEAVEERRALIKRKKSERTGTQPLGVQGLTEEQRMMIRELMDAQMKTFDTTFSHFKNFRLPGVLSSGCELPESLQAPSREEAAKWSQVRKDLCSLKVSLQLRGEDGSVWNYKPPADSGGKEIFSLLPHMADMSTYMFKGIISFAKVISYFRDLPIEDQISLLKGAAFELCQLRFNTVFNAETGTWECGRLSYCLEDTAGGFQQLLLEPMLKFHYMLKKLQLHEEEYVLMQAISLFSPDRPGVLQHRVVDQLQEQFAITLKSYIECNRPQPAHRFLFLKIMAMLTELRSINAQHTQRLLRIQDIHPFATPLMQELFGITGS
Method in brief: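 TR-FRET signal read at 2 h in a cell-free human PXR binding format. DMSO served as negative control and baseline; activity scored as signal loss. Single-concentration duplicate screen (25 uM), then concentration-response follow-up.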

[4] = biological target: Peroxisome proliferator-activated receptor gamma (Homo sapiens) (UniProt P37231); test: NVS_NR_hPPARg: NovaScreen (NVS) Nuclear Receptor Binding Assay for human Peroxisome Proliferator-activated Receptor gamma (PPARg) (AID 2283370)
Method in brief: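 FP read-out, 2 h post-dose, cell-free extracted receptor protein. Signal loss vs DMSO negative control = binding activity. Single-conc duplicate HTS at 25 uM; concentration-response follow-up for actives.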

[5] = biological target: Estrogen receptor beta (Homo sapiens) (UniProt Q92731); test: OT_ER_ERbERb_1440: Odyssey Thera (OT) 24-hour HEK293T Protein-Complementation Assay for Estrogen Receptor-beta/-beta Homodimer (AID 2283380);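 further: fluorescence gain from ER beta LBD homodimer complementation read by laser scanning cytometry; scored as signal increase over DMSO baseline for both agonists and antagonists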
Method in brief: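 HEK293T cells stably expressing human ER-beta LBD (aa 310-547) PCA homodimer pair, dosed 24 h; formaldehyde-fixed, Draq5-stained. Readout: increase in nuclear (agonist) or nuclear plus cytoplasmic (antagonist) fluorescence intensity versus DMSO, gain-of-signal fitting.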

[6] = biological target: Retinoic acid receptor alpha (Homo sapiens) (UniProt P10276); test: NVS_NR_hRAR_Antagonist: NovaScreen (NVS) Nuclear Receptor Binding Assay for human Retinoic Acid Alpha Receptor Antagonism (RAR) (AID 2283358)
Method in brief: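 Cell-free TR-FRET binding assay on extracted receptor protein, run in antagonist mode; signal read 2 hours after chemical dosing. Loss of signal was fitted relative to DMSO baseline. Screened at 25 uM in duplicate, actives followed up in concentration series.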

[7] = biological target: Glucocorticoid receptor (Homo sapiens) (UniProt P04150); test: NVS_NR_hGR: NovaScreen (NVS) Nuclear Receptor Binding Assay for human Glucocorticoid Receptor (GR) (AID 2283363);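 on AC50: activity is loss of specific radioligand binding signal relative to DMSO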
Sequence of Glucocorticoid receptor (Homo sapiens) (P04150 whole entry, looked up): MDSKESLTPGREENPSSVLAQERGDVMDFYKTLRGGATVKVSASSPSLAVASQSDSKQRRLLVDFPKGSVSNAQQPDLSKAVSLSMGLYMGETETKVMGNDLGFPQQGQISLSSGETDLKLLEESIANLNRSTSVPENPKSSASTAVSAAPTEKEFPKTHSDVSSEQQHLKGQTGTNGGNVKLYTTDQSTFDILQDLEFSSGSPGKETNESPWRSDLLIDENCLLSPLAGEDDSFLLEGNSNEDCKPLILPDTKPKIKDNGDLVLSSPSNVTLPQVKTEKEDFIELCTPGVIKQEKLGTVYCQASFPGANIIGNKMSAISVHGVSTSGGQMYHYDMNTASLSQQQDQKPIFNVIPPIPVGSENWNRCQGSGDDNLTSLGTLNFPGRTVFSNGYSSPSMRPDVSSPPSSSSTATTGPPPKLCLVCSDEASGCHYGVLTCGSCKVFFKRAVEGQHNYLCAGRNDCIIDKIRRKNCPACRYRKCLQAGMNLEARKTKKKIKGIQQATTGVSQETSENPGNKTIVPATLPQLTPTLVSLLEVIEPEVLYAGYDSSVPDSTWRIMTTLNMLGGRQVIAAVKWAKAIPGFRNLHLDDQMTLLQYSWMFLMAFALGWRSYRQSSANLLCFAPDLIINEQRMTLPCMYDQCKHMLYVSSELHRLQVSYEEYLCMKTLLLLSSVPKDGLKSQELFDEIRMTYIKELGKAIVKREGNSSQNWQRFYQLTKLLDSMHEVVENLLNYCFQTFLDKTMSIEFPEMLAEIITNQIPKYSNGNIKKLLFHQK
Method in brief: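 Cell-free radioligand binding with extracted receptor protein, read by filter-based scintillation counting 16 hours after dosing. Loss of specific signal versus DMSO baseline was scored. Primary screen ran in duplicate at 25 uM; actives were followed up in concentration series.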

[8] = biological target: Androgen Receptor/SRC-1 Co-activator, AR (gene 367) (UniProt P10275); test: OT_AR_ARSRC1_0480: Odyssey Thera (OT) 8-hour HEK293T Protein-Complementation Assay for Androgen Receptor/SRC-1 Co-activator (AID 2283354);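 further: hits raise the complementation signal above DMSO so AC50 marks enhancers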
Method in brief: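 HEK293T cells stably expressing AR and SRC-1 fused to split Venus YFP fragments via (Gly4Ser)2 linkers were read 8 h after compound dosing. Complementation was imaged at 488 and 635nm, and nuclear/cytoplasmic fluorescence ratio (488nm) was taken over ≥400 cells; gain-of-signal versus DMSO.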

[9] = biological target: rat Mineralocorticoid Receptor (MR), Nr3c2 (gene 25672) (UniProt P22199); test: NVS_NR_rMR: NovaScreen (NVS) Nuclear Receptor Binding Assay for rat Mineralocorticoid Receptor (MR) (AID 2283355)
Method in brief: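 Cell-free radioligand binding to MR in adrenalectomized rat brain supernatant, scintillation counted 24 h after dosing. Loss of signal versus DMSO baseline marks displacement. Primary screen in duplicate at 25 uM; actives retested as concentration series.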

PGR (gene 5241) = PGR (gene 5241) (UniProt P06401); test: NVS_NR_hPR: NovaScreen (NVS) Nuclear Receptor Binding Assay for human Progestron Receptor (PR) (AID 2283360);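 further: active means loss of bound radioligand signal versus DMSO baseline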
Method in brief: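 T47D-derived receptor preparation, cell-free, with tritiated or iodinated radioligand displacement measured by scintillation 18 h post-dosing. Single 25 uM duplicate screen, then concentration series; signal loss relative to DMSO.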

[10] = biological target: rat Serotonin Transporter (SERT), Slc6a4 (gene 25553) (UniProt P31652); test: NVS_TR_rSERT: NovaScreen (NVS) Transporter Assay for rat Serotonin Transporter (SERT) (AID 2283375)
Sequence of rat Serotonin Transporter (SERT), Slc6a4 (gene 25553) (P31652 whole entry, looked up): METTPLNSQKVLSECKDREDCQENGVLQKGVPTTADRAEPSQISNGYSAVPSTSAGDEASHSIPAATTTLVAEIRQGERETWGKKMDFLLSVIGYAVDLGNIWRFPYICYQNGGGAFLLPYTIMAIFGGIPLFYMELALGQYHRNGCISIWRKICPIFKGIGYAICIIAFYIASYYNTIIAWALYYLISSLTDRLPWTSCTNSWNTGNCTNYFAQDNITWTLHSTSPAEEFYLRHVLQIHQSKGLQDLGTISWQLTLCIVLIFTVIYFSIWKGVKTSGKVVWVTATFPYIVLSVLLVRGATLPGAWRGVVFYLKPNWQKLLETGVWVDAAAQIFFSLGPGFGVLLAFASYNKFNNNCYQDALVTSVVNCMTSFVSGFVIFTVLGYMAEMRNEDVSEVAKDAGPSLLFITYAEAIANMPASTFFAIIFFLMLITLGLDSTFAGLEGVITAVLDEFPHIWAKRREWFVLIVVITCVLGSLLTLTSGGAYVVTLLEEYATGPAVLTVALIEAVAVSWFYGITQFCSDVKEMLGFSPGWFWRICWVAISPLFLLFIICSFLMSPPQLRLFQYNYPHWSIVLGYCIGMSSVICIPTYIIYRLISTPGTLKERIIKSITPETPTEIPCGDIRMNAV
Method in brief: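 Radioligand displacement, filter scintillation readout; rat forebrain membrane prep, 1 h post-dose. Single-conc 25 uM duplicate screen, then concentration-response on actives. Loss of signal vs DMSO baseline.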

[11] = biological target: human Norepinephrine Transporter (NET), SLC6A2 (gene 6530) (UniProt P23975); test: NVS_TR_hNET: NovaScreen (NVS) Transporter Assay for human Norepinephrine Transporter (NET) (AID 2283377);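 further: cell-free membrane protein extracted from CHO cells expressing human NET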
Sequence of human Norepinephrine Transporter (NET), SLC6A2 (gene 6530) (P23975 whole entry, looked up): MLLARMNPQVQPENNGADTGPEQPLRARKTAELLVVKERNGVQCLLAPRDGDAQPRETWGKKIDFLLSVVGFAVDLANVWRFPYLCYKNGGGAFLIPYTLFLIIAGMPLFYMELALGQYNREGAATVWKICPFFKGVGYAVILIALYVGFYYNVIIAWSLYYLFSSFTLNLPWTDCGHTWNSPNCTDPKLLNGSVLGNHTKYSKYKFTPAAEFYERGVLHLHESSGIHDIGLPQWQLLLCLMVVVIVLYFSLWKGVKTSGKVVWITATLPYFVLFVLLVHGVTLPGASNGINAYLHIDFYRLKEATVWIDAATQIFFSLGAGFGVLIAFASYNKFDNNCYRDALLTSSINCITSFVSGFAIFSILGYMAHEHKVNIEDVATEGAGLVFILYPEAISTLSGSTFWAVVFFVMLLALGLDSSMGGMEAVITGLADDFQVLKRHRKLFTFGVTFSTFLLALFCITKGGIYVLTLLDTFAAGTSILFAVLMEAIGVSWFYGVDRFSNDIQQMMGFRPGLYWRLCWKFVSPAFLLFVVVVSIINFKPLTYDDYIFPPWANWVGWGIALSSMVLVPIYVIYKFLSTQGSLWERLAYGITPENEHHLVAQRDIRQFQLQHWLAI
Method in brief: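 Radioligand binding to human NET in cell-free CHO-derived protein preparations, read by filter-based scintillation counting 1 hour after dosing. Loss of signal versus DMSO baseline indicated displacement; primary screening in duplicate at 25 uM, actives then titrated.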

[12] = biological target: mouse Estrogen Receptor alpha (Era), Esr1 (gene 13982) (UniProt P19785); test: NVS_NR_mERa: NovaScreen (NVS) Nuclear Receptor Binding Assay for mouse Estrogen Receptor alpha (Era) (AID 2283378);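 further: hit means loss of bound radioligand signal relative to DMSO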
Method in brief: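 Filter scintillation counts of bound radioligand, measured 18 h post-dose, gave the readout; decreased signal relative to DMSO controls indicated displacement from mouse Era. Primary screen ran in duplicate at 25 uM; active chemicals were retested across concentrations.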

[13] = biological target: rat Androgen Receptor (AR), Ar (gene 24208) (UniProt P15207); test: NVS_NR_rAR: NovaScreen (NVS) Nuclear Receptor Binding Assay for rat Androgen Receptor (AR) (AID 2283366)
Method in brief: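 Cell-free radioligand binding on extracts of prostate from testosterone-pretreated rats, read by filter-based scintillation counting 18 h after dosing. Loss of bound signal fitted positively versus DMSO; primary screen in duplicate at 25 uM, actives followed up in concentration series.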

[14] = biological target: human Peroxisome Proliferator-activated Receptor alpha (PPARa), PPARA (gene 5465) (UniProt Q07869); test: NVS_NR_hPPARa: NovaScreen (NVS) Nuclear Receptor Binding Assay for human Peroxisome Proliferator-activated Receptor alpha (PPARa) (AID 2283359);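 further: activity means loss of TR-FRET signal versus DMSO baseline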
Method in brief: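 Cell-free binding assay with extracted human protein, read by TR-FRET 1 h after chemical dosing. Loss of signal relative to DMSO baseline indicates binding. Primary screen used duplicate single concentration (25 uM); actives followed up in concentration series.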

[15] = biological target: Agonist Androgen Response Element (ARE), AR (gene 367) (UniProt P10275); test: OT_AR_ARELUC_AG_1440: Odyssey Thera (OT) 24-hour CHO-K1 Luciferase Assay for Agonist Androgen Response Element (ARE) (AID 2283379)
Method in brief: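 Seed CHO-K1 cells; dose compounds for 24 h; add D-luciferin plus ATP in PBS; read luminescence. Signal increase relative to vehicle defines agonist activity, with at least 3 replicate wells per sample.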

[16] = biological target: human Dopamine Transporter (DAT), SLC6A3 (gene 6531) (UniProt Q01959); test: NVS_TR_hDAT: NovaScreen (NVS) Transporter Assay for human Dopamine Transporter (DAT) (AID 2283374);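 further: activity means loss of bound radioligand signal relative to DMSO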
Sequence of human Dopamine Transporter (DAT), SLC6A3 (gene 6531) (Q01959 whole entry, looked up): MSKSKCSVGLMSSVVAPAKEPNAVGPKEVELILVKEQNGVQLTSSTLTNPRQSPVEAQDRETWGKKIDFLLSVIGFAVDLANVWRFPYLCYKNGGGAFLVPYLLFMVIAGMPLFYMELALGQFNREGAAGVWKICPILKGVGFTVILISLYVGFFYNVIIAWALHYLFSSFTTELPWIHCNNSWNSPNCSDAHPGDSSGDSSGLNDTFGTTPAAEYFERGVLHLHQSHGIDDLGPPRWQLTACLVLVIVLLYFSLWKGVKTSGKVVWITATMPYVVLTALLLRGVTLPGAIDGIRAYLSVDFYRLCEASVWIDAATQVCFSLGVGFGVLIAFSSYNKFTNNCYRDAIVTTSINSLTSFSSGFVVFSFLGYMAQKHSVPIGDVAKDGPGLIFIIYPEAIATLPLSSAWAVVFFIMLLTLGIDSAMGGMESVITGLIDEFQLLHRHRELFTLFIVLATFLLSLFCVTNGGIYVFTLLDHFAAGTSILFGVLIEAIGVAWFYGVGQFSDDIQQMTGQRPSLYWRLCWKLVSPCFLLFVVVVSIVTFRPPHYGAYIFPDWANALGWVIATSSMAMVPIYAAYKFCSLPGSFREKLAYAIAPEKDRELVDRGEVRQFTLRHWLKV
Method in brief: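 Cell-free radioligand binding to extracted human DAT protein, read 1 h after dosing by filter-based scintillation counting. Loss of specific binding scored against DMSO baseline; primary screen in duplicate at 25 uM, actives then run in concentration series.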

[17] = biological target: guinea pig Sigma Receptor, Non-selective Binding, SIGMAR1 (gene 100135589) (UniProt Q60492); test: NVS_OR_gSIGMA_NonSelective: NovaScreen (NVS) Nuclear Receptor Binding Assay for guinea pig Sigma Receptor, Non-selective Binding (AID 2283367)
Sequence of guinea pig Sigma Receptor, Non-selective Binding, SIGMAR1 (gene 100135589) (Q60492 whole entry, looked up): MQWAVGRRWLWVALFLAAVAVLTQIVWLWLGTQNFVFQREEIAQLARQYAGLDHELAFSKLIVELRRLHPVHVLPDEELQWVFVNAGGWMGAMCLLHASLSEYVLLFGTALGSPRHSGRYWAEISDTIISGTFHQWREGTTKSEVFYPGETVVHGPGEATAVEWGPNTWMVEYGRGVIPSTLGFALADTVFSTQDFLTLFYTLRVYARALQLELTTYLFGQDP
Method in brief: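 Guinea pig brain membranes, cell-free radioligand binding; read 1 h after dosing by filter-based scintillation counting. Loss of signal vs DMSO baseline taken as displacement. Primary screen single concentration 25 uM in duplicate; actives retested in concentration series.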

[18] = test system: guinea pig Dopamine Transporter (DAT), gene 100714898; test: NVS_TR_gDAT: NovaScreen (NVS) Transporter Assay for guinea pig Dopamine Transporter (DAT) (AID 2283369);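 further: active compounds lower bound radioligand signal relative to DMSO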
Method in brief: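 Cell-free striatal membrane prep (guinea pig), 2 h exposure, filtration + scintillation readout of radioligand binding. Single-point 25 uM duplicate; actives rerun singleton, top conc 50 uM.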

`CC(CCl)OP(=O)(OC(C)CCl)OC(C)CCl` (stereo unspecified) was tested, and the outcome [1] was “inactive”, the outcome [2] was “inactive” and the AC50 [3] was 4.35 µM (active). The outcome [4] was “inactive” and the outcome [5] was “inactive”.

With `CCN(Cc1cccc(S(=O)(=O)O)c1)c1ccc(C(=C2C=CC(=[N+](CC)Cc3cccc(S(=O)(=O)O)c3)C=C2)c2ccc(O)cc2S(=O)(=O)[O-])cc1` the outcome [1] was “inactive”, the outcome [2] was “inactive” and the AC50 [6] was 7.39 µM (active). The AC50 [7] was 11.5 µM (active), the AC50 [3] was 2.41 µM (active) and the AC50 [4] was 8.78 µM (active). The outcome [5] was “inactive”.

In the case of `CN(C)Cc1ccccc1O`, the outcome [8] is reported as “inactive”, the outcome [1] is reported as “inactive” and the outcome [2] is reported as “inactive”. For the same compound, the outcome [5] was “inactive”.

In the case of `C#C[C@]1(O)CC[C@H]2[C@@H]3CCc4cc(OC)ccc4[C@H]3CC[C@@]21C`, the outcome [9] is reported as “inactive”, the outcome (PGR (gene 5241)) is reported as “inactive” and the outcome [7] is reported as “inactive”. The AC50 [10] was 19 µM (active), the AC50 [11] was 3.99 µM (active) and the outcome [12] was “inactive”.

With `CC/C=C\CCOC(C)=O` the outcome [1] was “inactive”, the outcome [2] was “inactive” and the outcome [5] was “inactive”.

In the case of `CC(=O)Nc1ccc(N=Nc2cc(C)ccc2O)cc1`, the AC50 [13] is reported as 25 µM (active).

For `Cc1ccc(S(=O)(=O)NCl)cc1`, the outcome [1] was “inactive”, the outcome [2] was “inactive” and the outcome [3] was “inactive”. The outcome [5] was “inactive”.

`CNC(=S)NC` was tested, and the outcome [8] was “inactive”, the outcome [14] was “inactive” and the outcome [7] was “inactive”. For the same compound, the outcome [3] was “inactive” and the outcome [15] was “inactive”.

`O=S(=O)(O)c1ccc2ccccc2c1` was tested, and the outcome [3] was “inactive”.

`CCCCNc1ccccc1` was tested, and the outcome (PGR (gene 5241)) was “inactive” and the outcome [16] was “inactive”.

In the case of `O=C(OCCOCCOCCOC(=O)c1ccccc1)c1ccccc1`, the outcome [1] is reported as “inactive”, the outcome [3] is reported as “inactive” and the outcome [5] is reported as “inactive”.

With `CO[Si](OC)(c1ccccc1)c1ccccc1` the outcome [11] was “inactive”.

With `CCCCCCCCCCCCCCCC[N+](C)(C)Cc1ccccc1` the AC50 [17] was 1.23 µM (active), the AC50 [18] was 17.3 µM (active) and the AC50 [16] was 1.89 µM (active). The outcome [10] was “inactive” and the AC50 [11] was 2.45 µM (active).

`C(=C(c1ccccc1)c1ccccc1)c1ccccc1` was tested, and the AC50 [1] was 29.3 µM (active), the AC50 [2] was 1.49 µM (active) and the AC50 [12] was 8.44 µM (active). For the same compound, the AC50 [5] was 1.59 µM (active).
